Measurements taken from the antibiotic and cytotoxicity screens of Wong et al. (2023).
Among all 39,000 compounds or so, about 1,500 (3.8%) were called active. The entries come from a sample that favours actives as a whole.

The compounds below were run on HSkMC (human skeletal muscle cells) (assay: cytotoxicity call (relative viability < 0.9)). Settings: 10 µM.

SMILES | cytotoxicity call
CCN1C(=O)S[C@@H](CC(=O)O)C1=O | inactive
CCOc1cc2ncc(C#N)c(Nc3ccc(OCc4ccccn4)c(Cl)c3)c2cc1NC(=O)/C=C/[C@H]1CCCN1C | inactive
Cc1ccc(S(=O)(=O)N(C)C[C@@H]2Oc3c(NC(=O)Nc4ccc(C(F)(F)F)cc4)cccc3C(=O)N([C@@H](C)CO)C[C@H]2C)cc1 | inactive
C[C@@H]1CN([C@H](C)CO)C(=O)c2cc(NS(=O)(=O)c3ccccc3)ccc2O[C@H]1CN(C)Cc1ccc(Oc2ccccc2)cc1 | inactive
C[C@H]1CN([C@@H](C)CO)C(=O)c2cc(C#Cc3ccccc3)cnc2O[C@H]1CN(C)C(=O)CCN1CCCCC1 | inactive
C[C@@H]1CN([C@H](C)CO)C(=O)Cc2cc(NC(=O)Nc3ccc(C(F)(F)F)cc3)ccc2O[C@H]1CN(C)Cc1ccc(-c2ccccc2)cc1 | active
C[C@H]1CN([C@@H](C)CO)C(=O)c2cc(NC(=O)Nc3ccc(C(F)(F)F)cc3)ccc2O[C@H]1CN(C)Cc1ccc(-c2ccccc2)cc1 | active
C[C@H](CO)N1C[C@H](C)[C@H](CN(C)S(=O)(=O)c2ccccc2)Oc2ccc(NC(=O)CCN3CCOCC3)cc2CC1=O | inactive
C[C@H]1CN([C@@H](C)CO)C(=O)c2cccc(NC(=O)C3CC3)c2O[C@H]1CN(C)C(=O)Nc1ccc2c(c1)OCO2 | inactive
Cc1cccc(Oc2ccc(NC(=O)C3CCC(C)CC3)cc2)c1 (configuration not stated) | inactive
O=C(O)c1ccnc2nc[nH]c12 | inactive
C[C@H]1CN([C@@H](C)CO)C(=O)c2cccc(NC(=O)Nc3ccccc3)c2O[C@H]1CN(C)Cc1ccc(Cl)c(Cl)c1 | inactive
COc1ccc(S(=O)(=O)Nc2ccc3c(c2)C(=O)N([C@H](C)CO)C[C@H](C)[C@H](CN(C)S(C)(=O)=O)OCCCC[C@@H](C)O3)cc1 | inactive
C[C@H](CO)N1C[C@H](C)[C@H](CN(C)C(=O)Nc2cccc3ccccc23)Oc2ccc(NS(=O)(=O)c3ccc(F)cc3)cc2C1=O | inactive
COc1ccc(NC(=O)Nc2ccc3c(c2)C(=O)N([C@@H](C)CO)C[C@H](C)[C@@H](CN(C)C(=O)c2ccccc2)OCCCC[C@H](C)O3)cc1 | inactive
CO[C@H]1CN(C)C(=O)c2ccc(NS(=O)(=O)CC(F)(F)F)cc2OC[C@H](C)N(C(=O)NC(C)C)C[C@H]1C | inactive
C[C@@H]1CN([C@@H](C)CO)C(=O)c2cc(NC(=O)Nc3ccccc3)ccc2O[C@@H]1CN(C)C(=O)Nc1ccc(C(F)(F)F)cc1 | inactive
COc1ccccc1S(=O)(=O)N[C@H]1CC[C@H](CCNC(=O)C2CC2)O[C@H]1CO | inactive
Cc1noc(C)c1S(=O)(=O)Nc1ccc2c(c1)C(=O)N([C@@H](C)CO)C[C@@H](C)[C@@H](CN(C)CC1CCCCC1)OCCCC[C@H](C)O2 | inactive
N#Cc1c(Oc2ccc(F)c(NC(=O)Cc3cccc(C(F)(F)F)c3)c2)ccc2nc(NC(=O)C3CC3)sc12 | active

SMILES | cytotoxicity call
COc1ccc2[nH]c(=O)[nH]c(=O)c2c1 | inactive
O=C1N(Cc2ccccc2)Cc2ccccc2C[C@@]12N=C(c1ccc(OCCCO)cc1)O[C@H]2c1ccccc1 | active
C[C@@H]1CCCCO[C@@H](CN(C)Cc2ccc(C(F)(F)F)cc2)[C@H](C)CN([C@@H](C)CO)C(=O)c2cc(NC(=O)Nc3ccc(C(F)(F)F)cc3)ccc2O1 | active
C[C@@H]1CCCCO[C@@H](CN(C)C(=O)Nc2ccc(F)cc2)[C@@H](C)CN([C@@H](C)CO)C(=O)c2cc(NC(=O)Cc3ccccc3)ccc2O1 | inactive
Nc1ccn([C@@H]2O[C@H](CO)[C@@H](O)[C@H]2O)c(=O)n1 | inactive
C[C@@H]1CCCCO[C@@H](CN(C)S(=O)(=O)c2cccs2)[C@H](C)CN([C@H](C)CO)C(=O)c2cc(NC(=O)Nc3cccc4ccccc34)ccc2O1 | inactive
CCN(CC)[C@H]1CCS(=O)(=O)C1 | inactive
C[C@H](CO)N1C[C@H](C)[C@H](CN(C)C(=O)Nc2cccc3ccccc23)OCc2cnnn2CCCC1=O | inactive
O=C1CSC(=S)N1 | inactive
Nc1[nH]ncc1-c1cc(Cl)ccc1Oc1cc(F)c(S(=O)(=O)Nc2cscn2)cc1Cl | inactive
CCCC#Cc1cnc2c(c1)C(=O)N([C@H](C)CO)C[C@@H](C)[C@H](CN(C)S(=O)(=O)c1cccc(OC)c1)O2 | inactive
CCOC(=O)c1c(CN2CCN(c3ccccc3)CC2)n(-c2ccccc2)c2cc(Br)c(OC)cc12 | inactive
COCCN1CCC(N(Cc2ccc(-c3ccc(C(F)(F)F)cc3)cc2)C(=O)Cn2c(SCc3cccc(F)c3F)cc(=O)c3ccccc32)CC1 | active
CNC(=O)c1c(F)cccc1Nc1nc(Nc2cc3c(cc2OC)CCN3C(=O)CN(C)C)nc2[nH]ccc12 | active
CCOC(=O)CCCCCCCCCCCC[C@@H]1C=CCC1 | inactive
C[C@@H]1CN([C@@H](C)CO)C(=O)c2cc(NS(=O)(=O)c3cn(C)cn3)ccc2O[C@H]1CN(C)C(=O)Nc1ccc2c(c1)OCO2 | inactive
C[C@@H]1CN([C@@H](C)CO)C(=O)c2cccc(NC(=O)C3CC3)c2O[C@@H]1CN(C)Cc1ccc(-c2ccccc2)cc1 | inactive
CNC(=O)N1CCC(C(N)=O)CC1 | inactive
COc1ccc(NC(=O)Nc2ccc3c(c2)CC(=O)N([C@@H](C)CO)C[C@H](C)[C@H](CN(C)Cc2ccc(Cl)c(Cl)c2)O3)cc1 | active
C[C@@H]1O[C@@H](O[C@H]2[C@H](O)[C@@H](O)[C@H](OC[C@H]3O[C@@H](OC(=O)[C@]45CCC(C)(C)C[C@@H]4C4=CC[C@H]6[C@@]7(C)CC[C@H](O[C@H]8OC[C@H](O)[C@H](O)[C@H]8O[C@H]8O[C@@H](C)[C@H](O)[C@@H](O)[C@H]8O)[C@@](C)(CO)[C@@H]7CC[C@@]6(C)[C@]4(C)CC5)[C@H](O)[C@@H](O)[C@@H]3O)O[C@@H]2CO)[C@H](O)[C@H](O)[C@H]1O | inactive

SMILES | cytotoxicity call
C[C@H](CO)N1C[C@H](C)[C@H](CN(C)S(=O)(=O)c2cn(C)cn2)OCCCC[C@H](C)Oc2ccc(NC(=O)Nc3ccc(C(F)(F)F)cc3)cc2C1=O | inactive
Cc1noc(C)c1S(=O)(=O)Nc1ccc2c(c1)C(=O)N([C@@H](C)CO)C[C@H](C)[C@H](CN(C)Cc1ccc(Cl)c(Cl)c1)OCCCC[C@@H](C)O2 | inactive
CC(C)C#Cc1ccc2c(c1)O[C@H](CN(C)C(=O)Cc1ccccn1)[C@H](C)CN([C@H](C)CO)S2(=O)=O | inactive
CCc1nc2ccc(C(=O)NCCOc3ccc(OC)cc3)cn2c1N(CC)Cc1cccc(Br)c1 | inactive
C[C@@H]1CN([C@@H](C)CO)C(=O)c2cc(NC(=O)Nc3ccc(C(F)(F)F)cc3)ccc2O[C@H]1CN(C)S(=O)(=O)c1ccc(F)cc1 | inactive
NC(=O)N1C(=O)[C@H]2[C@H](C1=O)[C@H]1C=C(CCCO)[C@@H]2[C@H](c2ccc(CN3CCCC3)cc2)N1Cc1sc2ccccc2c1Cl | inactive
Cc1noc(C)c1S(=O)(=O)Nc1ccc2c(c1)C(=O)N([C@@H](C)CO)C[C@@H](C)[C@H](CN(C)C(=O)NC(C)C)O2 | inactive
Cc1ccc(S(=O)(=O)N(C)C[C@H]2Oc3ccc(NC(=O)CCN4CCOCC4)cc3C(=O)N([C@H](C)CO)C[C@@H]2C)cc1 | inactive
C[C@@H]1CN([C@@H](C)CO)C(=O)c2cccc(NC(=O)Nc3ccc(C(F)(F)F)cc3)c2O[C@@H]1CN(C)Cc1ccc(C(F)(F)F)cc1 | active
C=CCC[C@H](Cc1ccc(F)cc1)C(=O)O[C@@H](CNC(=O)[C@@H](CC=C)CC(=O)N(CCO)Cc1ccccc1)c1ccccc1 | active
C[C@@H]1CN([C@H](C)CO)C(=O)c2cccc(NC(=O)Nc3ccc(C(F)(F)F)cc3)c2O[C@@H]1CN(C)C(=O)Nc1ccc2c(c1)OCO2 | inactive
C[C@@H]1CN([C@H](C)CO)C(=O)c2cc(NC(=O)Nc3ccc(C(F)(F)F)cc3)ccc2O[C@@H]1CN(C)C(=O)Nc1ccc(F)cc1 | active
O=C(N[C@H](NC(=S)Nc1ccc(F)c([N+](=O)[O-])c1)C(Cl)(Cl)Cl)C(c1ccccc1)c1ccccc1 | active
C[C@@H]1CN([C@H](C)CO)C(=O)c2cc(NC(=O)Nc3cccc4ccccc34)ccc2O[C@@H](C)CCCCO[C@H]1CN(C)Cc1ccccc1 | inactive
Cc1ccc(S(=O)(=O)N(C)C[C@H]2Oc3ccc(NC(=O)CCCN(C)C)cc3CC(=O)N([C@H](C)CO)C[C@@H]2C)cc1 | inactive
C[C@H]1CN([C@@H](C)CO)C(=O)c2cccc(NS(=O)(=O)c3cccs3)c2O[C@@H]1CN(C)S(=O)(=O)c1cn(C)cn1 | inactive
C[C@@H]1CCCCO[C@H](CN(C)Cc2ccc3c(c2)OCO3)[C@@H](C)CN([C@H](C)CO)C(=O)c2cc(NC(=O)Nc3ccc(C(F)(F)F)cc3)ccc2O1 | active
COc1ccc2c3c(n(c2c1)C)[C@@H](CO)N(C[C@]13CCN(CC1)C(=O)c1ccccc1F)C(=O)Nc1ccccc1F | active
COc1ccc(NC(=O)Nc2ccc3c(c2)C(=O)N([C@@H](C)CO)C[C@H](C)[C@H](CN(C)Cc2ccncc2)OCCCC[C@@H](C)O3)cc1 | inactive
